Sm TGR inh = S. mansoni TGR enzyme inhibition; Q962Y6; purified TGR, DTNB reduction, TNB absorbance 405 nm; Potency, µM (highest dose often 114 µM), inactives show at the top dose activity change, negative = inhibition, actives largely listed as inhibitors; 360,000 compounds, 3% hits; AID 485364; note: potency is the fitted concentration of half-maximal effect; nearly all actives have a fitted effect of over 60% in size
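TGR 20 nM + NADPH 100 uM (dispensed conc.), cpd preinc 15 min RT; start with NADPH (500 uM addition) then DTNB (15 mM addition). Kinetic TNB absorbance, 405 nm filter. Four-parameter Hill fit across titration.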
Pf growth 96h = P. falciparum growth inhibition at 96 hour, primary screen for plastid delayed-death inhibitors; P. falciparum luciferase reporter growth, 96 h; Potency, µM (highest dose often 28.7 µM), for the others: top-dose activity change, negative = inhibition, actives largely listed as inhibitors; 320,000 compounds, 6.9% hits; AID 504834; note: potency is the fitted concentration of half-maximal effect
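Erythrocytes infected with luciferase-expressing P. falciparum were dispensed at 2% hematocrit and 0.05% parasitemia (final), then incubated with compounds 96 hours at 37 C in 5% CO2. Luminescence after detection reagent addition reported growth.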
Giardia FBPA inh = Giardia lamblia aldolase inhibition | purified Giardia FBPA | Potency, µM (highest dose often 59.6 µM), for the others: top-dose activity, negative = inhibition, actives largely listed as inhibitors | A8B2U2 | 290,000 compounds, 0.71% hits; note: potency is the fitted concentration of half-maximal effect; nearly all actives have a fitted effect of over 55% in size
Target sequence (A8B2U2 whole entry, looked up): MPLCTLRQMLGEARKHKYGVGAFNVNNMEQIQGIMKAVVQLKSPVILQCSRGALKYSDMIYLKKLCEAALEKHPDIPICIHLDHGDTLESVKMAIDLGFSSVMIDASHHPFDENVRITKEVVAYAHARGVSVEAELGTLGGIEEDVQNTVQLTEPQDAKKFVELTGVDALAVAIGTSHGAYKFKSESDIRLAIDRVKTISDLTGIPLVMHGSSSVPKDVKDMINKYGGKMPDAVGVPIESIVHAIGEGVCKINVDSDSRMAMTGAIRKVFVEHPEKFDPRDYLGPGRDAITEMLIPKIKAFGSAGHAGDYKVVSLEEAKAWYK
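Giardia FBPA (40 nM reagent) was preincubated 10 min at RT with compound (up to 57.5 uM final), then substrate plus GAPDH/TPI/NAD/arsenate coupling system with diaphorase/resazurin was added; resorufin fluorescence (525/598 nm) was read after 20 min.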
HCMV inh = blocks human cytomegalovirus replication. 410,000 compounds, 4.5% hits. HFF cells, HCMV-luciferase reporter, 72 h; hits give low values. activity change, negative = inhibition, % at 57.5 µM; in the data active = activity change below about -60%; inconclusive = no clear call, values can overlap the other calls; inactive = above about -39%
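Inhibition of viral replication was scored as loss of reporter luminescence in HFFs infected with HCMV-luciferase (MOI 1 PFU/cell) for 72 h; compounds tested at 2 doses, normalized to buffer and Salinomycin controls.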
Pf growth 48h = P. falciparum growth inhibition at 48 hours (one generation); P. falciparum luciferase growth in erythrocytes, 48 h; Potency, µM (doses to about 28.7 µM), without a hit: at the top dose activity change, negative = inhibition, actives largely listed as inhibitors; 310,000 compounds, 5.9% hits; AID 504832; note: potency is the fitted concentration of half-maximal effect
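First compound was added to culture medium, then infected red cells at 0.1% parasitemia and 2% hematocrit (final). After incubation at 37 C under 5% CO2, luciferase detection reagent was dispensed and light output recorded.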
Active calls of the source: *; ! = repeats disagree; [ ] = dose if it differs, or a comment. This is a sample that favours compounds with a hit; in the whole collection about 14% have one here. Unless noted, calls come from the whole dose curve; as a rule, active = well fitted curve in the direction sought with a large enough effect; inconclusive = small, poorly fitted or top-dose-only effect, or another doubt; inactive = no such curve, though single readings can be large; an effect the other way counts as inactive or inconclusive. % is set by controls: 0 for no effect and ±100 for the full control effect.

Results for O=C1c2cccnc2C(Nc2ccc(F)c(Cl)c2)N1Cc1cccs1 (centres undefined) ?
Sm TGR inh: -13%; Pf growth 96h: 56%; Giardia FBPA inh: -2%; HCMV inh: -3; Pf growth 48h: 3%

Results for Cc1cnc(NC(=O)c2cc3c(C)nn(-c4ccccc4)c3s2)s1 ?
Sm TGR inh: 1%; Pf growth 96h: inconclusive; Giardia FBPA inh: 26%; HCMV inh: 33; Pf growth 48h: 6.6µM*

Results for CCOC(=O)N1CCN(C(=O)CCl)CC1 ?
Sm TGR inh: 40µM*; Pf growth 96h: inconclusive; Giardia FBPA inh: -1%; HCMV inh: -27; Pf growth 48h: inconclusive

Results for CCCN1C2CCCC1CC(NC(=O)c1cc(OC)c(OC)c(OC)c1)C2 (centres undefined) ?
Sm TGR inh: 5%; Pf growth 96h: 75%; Giardia FBPA inh: -7%; HCMV inh: -104*; Pf growth 48h: inconclusive

What do the screens show for `O=C(O)CCc1ccc(-c2ccc(Cl)cc2)o1`?
Sm TGR inh: 5µM*; Pf growth 96h: inconclusive; Giardia FBPA inh: 9%; HCMV inh: -27

How did COC(=O)C1=COC(O[C@H]2OC(CO)[C@H](O)C(O)C2O)[C@H]2C1C(=O)C[C@@H]2C (some centres undefined) do in these assays?
Giardia FBPA inh: -8%

Results for COC(=O)Cn1c(CN2CCOCC2)nc2c1c(=O)n(C)c(=O)n2C ?
Sm TGR inh: 0%; Pf growth 96h: 33%; Giardia FBPA inh: -7%; HCMV inh: 14; Pf growth 48h: 27%

Results for CCc1nn(CCCC(=O)NCc2ccc(OC)c(OC)c2)c(=O)c2cc3occc3n12 ?
Sm TGR inh: -31%; HCMV inh: 34

Results for COc1ccccc1NC(=O)C(=O)N/N=C(\C)CC(=O)Nc1ccccc1C(F)(F)F ?
Sm TGR inh: -15%; Pf growth 96h: 17%; Giardia FBPA inh: -3%; HCMV inh: -12; Pf growth 48h: inconclusive

How did Cc1ccc(CNS(=O)(=O)NCc2ccc(Cl)cc2)cc1 do in these assays?
Sm TGR inh: 5%; Pf growth 96h: 0%[1.15 µM]; Giardia FBPA inh: 2%; HCMV inh: -3; Pf growth 48h: 13%

Results for CN(CC1CCCCC1)[C@H]1CC[C@@]23CCCN2C(=O)CCC[C@H]3[C@H]1Cc1ccccc1 ?
HCMV inh: -20

Results for COc1c(C=O)c2c(c(OC)c1OC)-c1ccc(OC)c(=O)cc1C(NC(C)=O)CC2 (centres undefined) ?
HCMV inh: -68*

What do the screens show for `CC(C)CN(C(=O)c1cc(Cl)nc2ccccc12)C1CCS(=O)(=O)C1` (centres undefined)?
Sm TGR inh: -2%; Pf growth 96h: 35%; HCMV inh: -12; Pf growth 48h: inconclusive

Results for Cc1c(N=C2NC(=O)/C(=C/c3cccc([N+](=O)[O-])c3)S2)c(=O)n(-c2ccccc2)n1C ?
Sm TGR inh: -2%; Pf growth 96h: 0%; Giardia FBPA inh: 5%; Pf growth 48h: 25%

What do the screens show for `Cc1cc(C(C2C(=O)CC(C)(C)CC2=O)C2C(=O)CC(C)(C)CC2=O)cc(C)c1OC(F)F`?
Sm TGR inh: 32µM*; Pf growth 96h: 52%; Giardia FBPA inh: -10%; HCMV inh: 14; Pf growth 48h: 19%

What do the screens show for `CC(C)(C)C(=O)OCOP(=O)(OCOC(=O)C(C)(C)C)C(C)(Oc1ccc(O)cc1)P(=O)(OCOC(=O)C(C)(C)C)OCOC(=O)C(C)(C)C`?
Giardia FBPA inh: -8%

Results for Cc1ccc(C(=O)NCC(=O)OCc2cc(=O)n3ccsc3n2)cc1 ?
Sm TGR inh: 0%; HCMV inh: -7

What do the screens show for `CCOC(=O)Nc1sc(NS(=O)(=O)c2ccccc2)nc1C`?
Sm TGR inh: 50µM*; Pf growth 96h: 10%; Giardia FBPA inh: -14%; HCMV inh: -8; Pf growth 48h: 11%

What do the screens show for `CC(Oc1ccc(C#N)cc1)C(=O)NC1CCCC1` (centres undefined)?
Sm TGR inh: -9%; Pf growth 96h: 0%; HCMV inh: 56; Pf growth 48h: 23%
